Source: PubChem BioAssay
A selection: hits, their analogues and other compounds. The true share with any hit is near 9.3%.
HCV inhibitor = HCV inhibition; Potency, µM (series often up to 41.8 µM), for inactives: at the highest dose activity change, negative = inhibition, actives largely listed as inhibitors; Huh7.5.1 HCVcc-Cre infection, luciferase reporter, 44 h; 340,000 compounds, 3.4% hits; further: potency means the concentration at half of the fitted maximal effect
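Whole-lifecycle infectious HCVcc-Cre system; cells 1,000/well, compound then virus (~0.5 moi) added 4 h after plating, 44 h culture. Luciferase read 15 sec following 15 min substrate incubation, room temp.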
FMDV inh = foot and mouth disease virus antiviral activity; FMDV antiviral cell-based qHTS; Potency, µM (highest dose often 57.9 µM), without a hit: top-dose activity change, negative = inhibition, actives largely listed as inhibitors; 410,000 compounds, 1.2% hits; calls by dose curve; tested in HEK293T cells; further: read-out not given here; potency means the concentration at half of the fitted maximal effect; nearly all actives have a fitted effect of over 45% in size
Sm TGR block = inhibitors of Schistosoma mansoni thioredoxin glutathione reductase; 360,000 compounds, 3% hits; Potency, µM (titrated, usually from 114 µM), without a hit: top-dose activity change, negative = inhibition, actives largely listed as inhibitors; purified TGR, DTNB reduction, TNB absorbance 405 nm; Q962Y6; AID 485364; further: potency means the concentration at half of the fitted maximal effect; nearly all actives have a fitted effect of over 60% in size
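First, TGR (20 nM dispensed) and NADPH were mixed with compound. Second, a 15 min room-temperature incubation followed. Third, further NADPH and then DTNB were added to start the reaction. Finally, TNB absorbance was monitored kinetically.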
Vaccinia mCherry = vaccinia inhibition (mCherry reporter); Vaccinia virus mCherry reporter infection, fluorescence; Potency, µM (series often up to 36.5 µM), inactives show at the top dose activity change, negative = inhibition, actives largely listed as inhibitors; 310,000 compounds, 0.63% hits; calls by dose curve; tested in A549 cells; further: potency means the concentration at half of the fitted maximal effect; nearly all actives have a fitted effect of over 35% in size
HCMV inh = blocks human cytomegalovirus replication; HFF cells, HCMV-luciferase reporter, 72 h; active compounds read low; activity change, negative = inhibition, % at 57.5 µM; 410,000 compounds, 4.5% hits; in the data active means activity change below about -60%; inconclusive means no clear call, values can overlap the other calls; inactive means above about -39%
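Inhibition of viral replication was scored as loss of reporter luminescence in HFFs infected with HCMV-luciferase (MOI 1 PFU/cell) for 72 h; compounds tested at 2 doses, normalized to buffer and Salinomycin controls.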
VACV Venus inh = vaccinia inhibition (Venus reporter); Vaccinia virus Venus reporter expression, fluorescence; AID 720580; Potency, µM (series often up to 36.5 µM), for the others: at the top dose activity change, negative = inhibition, actives largely listed as inhibitors; 330,000 compounds, 0.46% hits; calls by dose curve; tested in A549 cells; further: potency means the concentration at half of the fitted maximal effect; nearly all actives have a fitted effect of over 30% in size
* marks the source's active call; other numbers are inactive results; [ ] = dose if it differs, or a comment. Unless noted, the call rests on the fitted dose curve; in most records, active means well fitted curve in the direction sought with a large enough effect; inconclusive means small, poorly fitted or top-dose-only effect, or another doubt; inactive means no such curve, though single readings can be large; an effect the other way counts as inactive or inconclusive. On the % scale 0 is the no-effect control and ±100 the full control effect.

Screening Cc1nnc(SCC(N)=O)n1CCc1ccccc1 returned HCV inhibitor -3.5%, FMDV inh -18.2%, Sm TGR block -17.3% and HCMV inh 22.2.
For O=S(=O)(NCC(c1ccco1)S(=O)(=O)c1cccs1)c1ccc(Cl)cc1 (stereo unspecified) the results were FMDV inh 19.7%, Sm TGR block 0.1µM*, Vaccinia mCherry -11.9%[7.34 µM], HCMV inh inconclusive and VACV Venus inh -7.9%[7.34 µM].
`COC(=O)c1cn(Cc2ccc(F)cc2)c2ccccc12` gave FMDV inh -26.9%, Vaccinia mCherry inactive, HCMV inh 13.2 and VACV Venus inh -16.1%.
For O=C(CCC1CCCN(C(=O)c2ccc3cc[nH]c3c2)C1)N1CCN(c2ccccn2)CC1 (stereo unspecified) the results were HCV inhibitor -21.5%, FMDV inh inconclusive, Vaccinia mCherry inactive, HCMV inh inconclusive and VACV Venus inh -12.4%.
For Cc1c(/C(O)=C2\C(=O)C(=O)N(CCN(C)C)C2c2cccs2)cnn1-c1ccccc1 (stereo unspecified) the results were HCV inhibitor 8.6%, FMDV inh 24.3%, Sm TGR block -22.8%, Vaccinia mCherry inactive, HCMV inh -12.9 and VACV Venus inh -8.1%.
Screening O=C(COc1ccc(Cl)cc1)NCC(c1ccco1)S(=O)(=O)c1ccccc1 (stereo unspecified) returned FMDV inh -22.9%, Sm TGR block inconclusive, Vaccinia mCherry inactive, HCMV inh -22.2 and VACV Venus inh -1.0%.
Screening O=C1CCCCc2sc(Br)c([N+](=O)[O-])c2N1 returned HCV inhibitor inconclusive, FMDV inh inconclusive, Sm TGR block 0.794µM*, Vaccinia mCherry -19.5%[7.34 µM], HCMV inh -27.2 and VACV Venus inh -11.5%[7.34 µM].
Screening O=C(CN1C(=O)/C(=C/c2ccccc2Cl)SC1=S)NC1C=CS(=O)(=O)C1 (stereo unspecified) returned HCV inhibitor -0.3%, FMDV inh -11.9%, Sm TGR block -3.3%, Vaccinia mCherry -9.0%, HCMV inh -64.4* and VACV Venus inh -3.9%.
Screening CCOc1ccc(-c2onc(C(F)(F)F)c2-c2cscn2)c(O)c1 returned HCV inhibitor 10µM*, FMDV inh inconclusive, Sm TGR block 1.0% and HCMV inh -31.6.
For CCN(c1ccccc1)S(=O)(=O)c1ccc(Cl)nc1 the results were HCV inhibitor 1.8%, FMDV inh -9.9%, Sm TGR block 5.5%, Vaccinia mCherry -11.7%, HCMV inh 2.9 and VACV Venus inh -16.2%.
For CC1CCCC(C)N1C(=O)c1ccccc1Nc1ccc(SC(F)F)cc1 (stereo unspecified) the results were HCV inhibitor 2.82µM*, FMDV inh -27.0%, Sm TGR block -14.3% and HCMV inh -20.0.
`Cc1cc(Nc2ccc(O)cc2)ccc1N` gave HCV inhibitor 12.6%, Sm TGR block 2µM*, Vaccinia mCherry 13.3% and VACV Venus inh 8.3%.
For CC(=O)NC1=C(Nc2ccc(N(C)C)cc2)C(=O)c2ccccc2C1=O the results were HCV inhibitor inconclusive, FMDV inh -12.2%, Sm TGR block inconclusive, Vaccinia mCherry inconclusive, HCMV inh -87.9* and VACV Venus inh -7.7%.
`COc1ccc(Nc2ccncc2[N+](=O)[O-])cc1` gave HCV inhibitor 12.3%, FMDV inh -14.1%, Sm TGR block -0.2%, Vaccinia mCherry -24.8%, HCMV inh -71.2* and VACV Venus inh -12.4%.
For CC(=O)NC12CC3CC(C1)CC(C(=O)N1CCN(S(=O)(=O)c4ccccc4C#N)CC1)(C3)C2 the results were HCV inhibitor -2.2%, FMDV inh -9.7%, Vaccinia mCherry inactive, HCMV inh 9.0 and VACV Venus inh -14.5%.
Screening Cc1ccccc1NC1(C#N)C(=O)Nc2ccccc21 (stereo unspecified) returned HCV inhibitor -17.1%, FMDV inh -27.1%, Sm TGR block 7.6%, Vaccinia mCherry -10.9%, HCMV inh 42.0 and VACV Venus inh -1.5%.
Screening Cc1cc(C)n(-c2ccc(C(=O)Nc3cccc(S(=O)(=O)N(C)C)c3)cc2)n1 returned HCV inhibitor 5.01µM*, FMDV inh 22.4µM*, Sm TGR block -18.7%, Vaccinia mCherry -17.2%, HCMV inh -95.6* and VACV Venus inh -26.2%.
Screening Cc1cc(Br)ccc1NC(=O)CNC(=O)Cn1ncc(Cl)c(Cl)c1=O returned HCV inhibitor 2.24µM*, FMDV inh 6.31µM*, Sm TGR block 1.41µM*, Vaccinia mCherry -3.9%, HCMV inh -100.9* and VACV Venus inh -7.6%.
CCc1cccc(C)c1NC(=O)c1cc(S(=O)(=O)N2CCOCC2)cn1C was read as FMDV inh -5.6%, Sm TGR block 7.8%, Vaccinia mCherry -17.3%, HCMV inh 7.8 and VACV Venus inh -6.0%.
For CC(C)c1ccc(C2=CC(c3cccc(Cl)c3)n3c(nc4ccccc43)N2)cc1 (stereo unspecified) the results were FMDV inh -75.2%, Sm TGR block -3.1%, Vaccinia mCherry -6.3%[7.34 µM], HCMV inh -63.2* and VACV Venus inh 19.6%[7.34 µM].
For O=C(Nc1ccc([N+](=O)[O-])cc1)N1CCc2ccccc2C1 the results were HCV inhibitor 10µM*, FMDV inh 33.4%, Sm TGR block 0.9%, Vaccinia mCherry -3.3%, HCMV inh 6.3 and VACV Venus inh -17.8%.
For O=C(N/N=C/C=C/c1ccccc1[N+](=O)[O-])c1cccs1 the results were HCV inhibitor -11.5%, FMDV inh 21.0%, Sm TGR block -16.3%, Vaccinia mCherry -1.9%, HCMV inh inconclusive and VACV Venus inh -16.6%.
CCOC(=O)C1CCCN(CCC(=O)Nc2ccc(C)c(C)c2)C1 (stereo unspecified) was read as HCV inhibitor -17.9%, FMDV inh 0.2%, Sm TGR block 1.6%, Vaccinia mCherry -0.5%, HCMV inh -38.9 and VACV Venus inh 1.4%.
CC(=O)n1cc([C@H]2C=C(C(=O)Nc3ccccc3)O[C@@H](OCCCCO)C2)c2ccccc21 was read as HCV inhibitor -13.0%, FMDV inh -22.2%, Sm TGR block -10.0%, Vaccinia mCherry -21.2%, HCMV inh 0.4 and VACV Venus inh -19.1%.
For Cc1cccc(C)c1NC(=O)CN(C)C(=O)/C=C/c1cccs1 the results were HCV inhibitor 3.9%, FMDV inh -1.3%, Sm TGR block -1.0% and HCMV inh -22.5.
`C=CCn1cccc(C(=O)Nc2ccc(F)cc2)c1=O` gave HCV inhibitor inconclusive, FMDV inh 9.7%, Sm TGR block 11.4% and HCMV inh -16.0.
Screening C/C(=N/NC(=O)c1ccccn1)c1ccncc1 returned HCV inhibitor 37.7%, FMDV inh 47.9%, Sm TGR block 6.2%, Vaccinia mCherry -10.6%, HCMV inh 28.8 and VACV Venus inh -12.7%.
`N#CC1=C(N)N2C(=C(C#N)C1c1cccc(Br)c1)Nc1ccccc12` (stereo unspecified) gave HCV inhibitor inconclusive, FMDV inh 7.94µM*, Sm TGR block -11.2%, Vaccinia mCherry inactive, HCMV inh -97.4* and VACV Venus inh -2.9%.
